# Experimental data from PubChem BioAssay AID1117291 (Broad Institute, 2014).
# Potency and affinity values are given separately. Results filed as inconclusive are left out. Unmarked numbers belong to inactive results. The source made the active and inactive calls.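 The calls were made as follows: active = compound whose fitted half-maximal potency lies at or below double its highest tested dose in every test; inconclusive = tests disagree, or a flat partial loss, or a poor fit; inactive = every test inactive.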
# Test: HepG2 cell cytotoxicity, dose response, cytotoxicity control, CellTiter-Glo luminescence, dry powder, set 20 (AID 1117291)
# Details: HepG2 viability, CellTiter-Glo ATP luminescence, 72 h; series mostly up to 26 µM; activity change, negative = cytotoxicity: at the top concentration
Structure (SMILES),"activity change, negative = cytotoxicity",outcome
N#Cc1ccc(S(=O)(=O)Nc2cc(C(F)(F)F)ccc2N2CCCCC2)cc1,-15.7%,–
COc1ccc(C(=O)Nc2cc(F)ccc2N2CCCCC2)cc1S(=O)(=O)O,-9.22%,–
CC(=O)N1CCN(C(=O)C2(NC(=O)Nc3ccc(C(C)C)cc3)CCCC2)CC1,-5.85%,–
O=S(=O)(Nc1cc(C(F)(F)F)ccc1N1CCCCC1)c1ccc(-c2ccccc2)cc1,-11.2%,–
Cc1ccc(NC(=O)NC2(C(=O)N3CCOCC3)CCCCC2)cc1,-22.2%,–
COc1ccc(C(=O)Nc2cc(C(F)(F)F)ccc2N2CCOCC2)cc1S(=O)(=O)O,-8.25%,–
O=S(=O)(Nc1cc(C(F)(F)F)ccc1N1CCCCC1)c1ccc(C(F)(F)F)cc1,-34.1%,–
CC(=O)N1CCN(C(=O)C2(NC(=O)Nc3cccc(C(F)(F)F)c3)CCCCC2)CC1,-9.88%,–
CC(=O)N1CCN(C(=O)C2(NC(=O)Nc3ccc(F)cc3)CCCCC2)CC1,9.85%,–
CC(=O)N1CCN(C(=O)CNC(=O)Nc2ccc(C)cc2)CC1,-26.5%,–
COc1ccc(C(=O)Nc2ccccc2N2CCCCC2)cc1S(=O)(=O)O,-17.1%,–
Cc1ccc(NC(=O)NC2(C(=O)N3CCN(c4ccccc4)CC3)CCCCC2)cc1,0.039%,–
CC(=O)N1CCN(C(=O)C2(NC(=O)Nc3ccc(C)cc3)CC2)CC1,-23.3%,–
CC(=O)N1CCN(C(=O)C2(NC(=O)Nc3ccc(F)cc3)CCCC2)CC1,-14.2%,–
CC(=O)N1CCN(C(=O)C2(NC(=O)Nc3ccccc3F)CCCCC2)CC1,–,inactive
O=S(=O)(Nc1cc(C(F)(F)F)ccc1N1CCCCC1)c1ccc(Br)cc1,-18%,–
CC(=O)N1CCN(C(=O)C2(NC(=O)Nc3ccc(C(C)C)cc3)CCCCC2)CC1,-21.6%,–
NC(=NCCc1c[nH]c2ccccc12)NS(=O)(=O)c1cc(F)ccc1F,-6.37%,–
CC(=O)N1CCN(C(=O)C2(NC(=O)Nc3cccc(F)c3)CCCCC2)CC1,1.14%,–
CC(=O)N1CCN(C(=O)C2(NC(=O)NC(C)(C)C)CCCCC2)CC1,-12.5%,–
CC(=O)N1CCN(C(=O)C2CCCN2C(=O)Nc2ccc(C)cc2)CC1 (configuration not stated),-7.76%,–
O=C(Nc1cc(C(F)(F)F)ccc1N1CCCCC1)c1ccc(S(=O)(=O)O)cc1,2.79%,–
